Bfl-1 A1 inh: inhibitors of the anti-apoptotic protein A1, read as caspase activation; 0.066% of 330,000 active; MEF A1-2A-BIM cells, Caspase-Glo 3/7 luminescence, 3 h; percent of clofoctol response, vehicle zero; AID 2462; caspase activation, % (concentration not given with the values);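 active = over half of replicate activation scores above 10%, or exactly half above 10 with the replicate mean above 10; inconclusive = replicate mean below 10 yet half the replicates above 10; inactive = over half of replicates below 10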
AHR act: human AHR activation | P35869 | AHR-responsive luciferase reporter cells, luminescence | activation, % at 5 µM | 2.5% of 320,000 active | AID 2796; in the data active = activation above about 47%
Efflux pump inh: antifungal efflux pump inhibition, Nile Red retention; AID 485275; S. cerevisiae Candida pump triplex; 0.44% of 330,000 active; inhibition, % at 10 µM;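 active = plate passing quality check with inhibition over a set limit, or well fluorescence over plate mean plus 4 SD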;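 note: Nile Red retained in pooled yeast measured as flow cytometry median fluorescence; higher means more Nile Red kept so more efflux inhibition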
Mot1-301 SUMO: blocks SUMOylation pathway, rescuing yeast Mot1-301 growth | growth rescue, % at 18.8 µM | S. cerevisiae Mot1-301 growth rescue, ATP luminescence, 38.5C; percent above DMSO median, 100 means doubled | 1% of 320,000 active | AID 2716;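 active = every valid replicate shows activation above 250% relative to neutral control wells; inactive = the rest, any valid replicate at or below 250%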
VLA-4 inh: inhibition in a human VLA-4 binding assay. P13612. VLA-4 expressing cells, ligand binding flow cytometry. inhibition, % (about 7 µM as worked out from the volumes in the protocol). 0.2% of 330,000 active. AID 2557; in the data active = inhibition above about 50%
ALR H2O2 inh: human ALR oxidase inhibition via reduced H2O2. purified ALR, DTT oxidation, H2O2 HRP-luminol luminescence. P55789. 3.8% of 290,000 active. AID 485317. inhibition, % (test concentration not listed);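 active = mean replicate inhibition above about 79%, with every replicate also reaching it, limit read from the data; inconclusive = only one of the two criteria met; inactive = mean below limit and not every replicate reaching it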
Of the large screens only hits and unclear results are named; the others gave an inactive call. Most compounds without a hit are left out; they make up all but 7.2% or so of the library.

Cc1nn(-c2ccccc2)c(C)c1/C=N/NC(=O)c1cc(-c2ccccc2)n[nH]1	AHR act 47.7
COc1ccc(S(=O)(=O)n2c([N+](=O)[O-])cnc2C)c(C)c1C	none
COc1ccc(CNc2ccc3c(c2)ncn3-c2ccccc2OC)cc1	none
Cc1[nH][nH]c(=O)c1C=NCc1cccs1	none
S=C(NCc1ccco1)Nc1cc(-c2ccccc2)[nH]n1	AHR act 74 (no result: ALR H2O2 inh)
CN(C(=O)CO/N=C/c1ccc(OC(F)F)cc1)C1CCS(=O)(=O)C1 (stereo not drawn)	none
OC1CCN(C(=S)Nc2ccc(Nc3ccccc3)cc2)CC1	ALR H2O2 inh 99.1
O=C(CCSc1ccccc1)Nc1nc2c(s1)COc1ccccc1-2	AHR act 52
COc1ccc(NC(=O)c2oc3ccccc3c2C)c(OC)c1	AHR act 58
CC1Cc2nc(SCC(=O)c3ccccc3)n(Cc3ccccc3)c(=O)c2S1 (stereo not drawn)	none
CC(=O)c1c(C)[nH]c(C(=O)Nc2cc(F)ccc2C)c1C	AHR act 58
O=C(Cn1cnc2ccccc21)N/N=C/c1ccccn1	ALR H2O2 inh 99.4
Cc1ccc(S(=O)(=O)CC(=O)Nc2ccc3nc(C)sc3c2)cc1	none
CCc1ccccc1Nc1ccc(C(=O)O)cc1N	ALR H2O2 inh 98.7
Clc1ccc(/C=N/Nc2nnc(Cl)c3ccccc23)cc1	none
CCCCCCN1C=C/C(=C\C=C(C#N)C#N)c2ccccc21	none
NC(=O)Nc1ccc(Nc2ccccc2)cc1	ALR H2O2 inh 99.0
CCn1cc(SCC(=O)NCC2CCCO2)c2ccccc21 (stereo not drawn)	ALR H2O2 inh 98.2
Cn1c(-c2sc(=S)n(-c3ccccc3)c2N)nc2ccccc21	none
Cc1c(-c2ccccc2)sc(N)c1C(=O)N1CCOCC1	ALR H2O2 inh 99
COc1ccccc1NS(=O)(=O)c1cccc(C(=O)N/N=C2\CC(=O)CC(C)(C)C2)c1	ALR H2O2 inh 92
Cc1ccnc(NC(=O)c2cc(S(=O)(=O)NCc3ccccc3)ccc2C)c1	none
C(#Cc1ccc2c(c1)COc1c3ccccc3nn1-2)c1ccccc1	none
CCc1cc(=O)n2[nH]c(-c3ccccc3)c(-c3ccccc3)c2n1	none (no result: ALR H2O2 inh)
N#C/C(=C\c1ccccc1)C(=O)NNS(=O)(=O)c1cccc([N+](=O)[O-])c1	none
COc1ccccc1NC(=O)CC(=O)c1ccccc1	none
COc1cccc(C(=O)Cn2c(NCCO)nc3ccccc32)c1	none
CCN(c1ccccc1)S(=O)(=O)c1ccc(C(=O)N(C)CCc2ccc(OC)c(OC)c2)cc1	none
O=C(CCN1CCOCC1)c1ccc(Cl)cc1	ALR H2O2 inh 96.3
COc1cc(/C=N/NC(=S)NC2CC3CCC2C3)ccc1O (stereo not drawn)	ALR H2O2 inh 98.7
CCCCC(=O)Nc1ccc(NC(=O)c2ccc(C)c([N+](=O)[O-])c2)cc1OC	AHR act 72
CCOc1ccc(C(=O)NNC(=O)CCNC(=O)c2ccc(Br)cc2)cc1OC	none
CCn1c(-c2cc(Br)ccc2O)n[nH]c1=S	ALR H2O2 inh 98.1
O=C(c1cc2cc(Br)ccc2s1)N1CCOCC1	none
CCOc1cc(C(=O)Nc2ccc3c(c2)OCO3)ccc1OC(F)F	AHR act 50.6
CC(C)(C)n1nnnc1SCC(=O)Nc1nn(-c2ccccc2)nc1C(N)=O	none
COc1ccc(/C=N/n2c(C3CCCCC3)n[nH]c2=S)c(OC)c1	none
N=C(N)SCc1nc2ccccc2c(=O)n1-c1ccccc1	ALR H2O2 inh 98
COc1cccc(NC(=O)CSCc2cc(=O)n3ccsc3n2)c1	ALR H2O2 inh 99
COC(=O)C1=CN(Cc2ccccc2)C=C(C(=O)OC)C1c1cc(F)ccc1F	none (no result: ALR H2O2 inh)
Cc1ccc(CNC(=O)CSc2nc(N3CCCCC3)nc(N3CCCCC3)n2)cc1	none (no result: ALR H2O2 inh)
Cc1ccc(C)c(S(=O)(=O)N2CCCOC2CNC(=O)C(=O)NCCCN2CCOCC2)c1 (stereo not drawn)	none
COCCCNC(=O)CS(=O)Cc1nc(-c2ccccc2C)oc1C (stereo not drawn)	ALR H2O2 inh 99
COc1cc(OC)cc(C(=O)NCC2CCCN(C(=O)c3oc(C)cc3C)C2)c1 (stereo not drawn)	none
CCC(C)c1ccccc1N1CC(C(=O)Nc2ccccc2N2CCCC2)CC1=O (stereo not drawn)	none
C=CCNC(=S)/N=c1/ccccn1CCC	none
COc1ccc(CN2CC(C(N)=O)Oc3ccccc32)cc1F (stereo not drawn)	ALR H2O2 inh 98.5
COc1cc(C2C(C#N)=C(N)Oc3n[nH]c(-c4cccs4)c32)cc(OC)c1O (stereo not drawn)	ALR H2O2 inh 89
Cc1ccc(-c2cc(C(=O)N3CCN(c4ccccc4O)CC3)c3ccccc3n2)o1	none
Cc1ccc(S(=O)(=O)N2CCN(CC(=O)N/N=C\c3ccc(O)c(O)c3)CC2)cc1	ALR H2O2 inh 98.8
CCc1cc(C(=O)N/N=C/c2ccc(O)cc2O)c2ccccc2n1	ALR H2O2 inh 83.3
O=C(NNS(=O)(=O)c1ccc2ccccc2c1)c1cc(-c2ccccn2)nc2ccccc12	ALR H2O2 inh 96
COc1ccc(S(=O)(=O)NCC2CCCN(Cc3cccc(C(C)=O)c3)C2)cc1 (stereo not drawn)	ALR H2O2 inh 76
O=C(Nc1ccc2c(c1)OCO2)C(c1ccccc1)N1CCCCC1 (stereo not drawn)	AHR act 60
CCOC(=O)c1cnc2c(OC)cccc2c1N1CCN(c2ccccn2)CC1	none
CCOc1cc(/C=N/NC(=O)c2ccccc2-n2cccc2)ccc1O	ALR H2O2 inh 99
CC(NC(=O)c1cc(-c2ccccn2)nc2ccc(Cl)cc12)C1CCCO1 (stereo not drawn)	AHR act 52
Cc1ccc(CN2C(=O)C(C)Nc3ncnc(N4CCN(c5ccccn5)CC4)c32)cc1 (stereo not drawn)	AHR act 60
Cn1ccnc1SCC(=O)c1cccc(C(F)(F)F)c1	none
Cc1ccc(NC2CCCN(C(=O)c3cccc(-c4ncc[nH]4)c3)C2)cc1C (stereo not drawn)	ALR H2O2 inh 97
COc1ccc(-c2nc(CSCC(=O)NCC3CCCO3)c(C)o2)cc1OC (stereo not drawn)	ALR H2O2 inh 98
Cc1ccc(OCCNC(=O)Cc2ccc(F)cc2)cc1	none
Cn1c(-c2ccc(F)cc2)cnc1NCc1cc2c(cc1[N+](=O)[O-])OCO2	ALR H2O2 inh 93
CCOC(=O)C1C(=O)NC(c2ccccc2)=NC1c1ccccc1 (stereo not drawn)	none
CN(C)/C=N/c1c(C#N)cnn1-c1ncnc2sc(-c3ccccc3)cc12	AHR act 57.7 (no result: Mot1-301 SUMO)
O=C(NNc1ccc(O)cc1)c1ccc(Br)cc1	ALR H2O2 inh 98.6
C=CCN1C=C/C(=C\C=C(C#N)C#N)c2ccccc21	AHR act 53 (no result: ALR H2O2 inh)
Cc1nc(C(C)N(C)Cc2nc(Cc3ccccc3F)no2)c(C)s1 (stereo not drawn)	none

From PubChem BioAssay
